Results filed as inconclusive are left out. Values without a mark were called inactive. The call rests on the fitted dose curve; in most records, active means well fitted activation curve with a large enough effect; inconclusive means small, poorly fitted or top-dose-only effect; inactive means flat fitted curve, though single readings scatter.

Data on 17 molecules can be found in PubChem BioAssay AID720517 (National Center for Advancing Translational Sciences (NCATS), 2013).

A short description of the assay: qHTS for Inhibitors of Cell Surface uPA Generation: FP59 Counterscreen for Cherry-picked Compounds. Further: 0% is about no effect. The following applies: FP59 anthrax toxin cytotoxicity counterscreen, cells; series mostly up to 115 µM; activity (protection from FP59): at the top concentration.
For `CCN(CC)CCNC(=O)/C(=C/c1cn(CC)c2ccccc12)NC(=O)c1cc(OC)c(OC)c(OC)c1`, the “activity (protection from FP59)” value was -1.38%.
The same measure for `COc1ccc(OC)c(S(=O)(=O)N2CCC(NC(=O)c3ccccc3)CC2)c1`: -1.38%.
Next, `CC(=O)c1ccc(NC(=O)Nc2ccc(Br)cc2C)cc1`: -1.21%.
Next, `CC(=O)NS(=O)(=O)c1ccc(NC(=O)c2cccc(OCc3c(C)noc3C)c2)cc1`: -1.47%; `CCC1(CC)NC(=O)N(CC(=O)OCC(=O)c2cc(C)c(C)cc2C)C1=O`: -1.2%.
With `O=C(CNC(=O)N1CC(=O)Nc2ccccc21)Nc1cc(Cl)ccc1Cl`, the “activity (protection from FP59)” value is -1.54%.
The same measure for `CCc1ccccc1NC(=O)CN(C)C(=O)CSc1nnc(Nc2cccc(C)c2C)s1`: -0.108%.
The same measure for `CCOc1cc(N2CCOCC2)c(OCC)cc1NC(=O)c1[nH]c(C)c(C(C)=O)c1C`: -1.34%.
Next, `COc1ccc(-c2cccc(-c3cc(=O)oc4cc(OC)c(OC)c(OC)c34)c2)cc1`: 1.16%.
For `O=C(O)COc1ccccc1/C=N/NC(=O)CNC(=O)c1ccco1`, the “activity (protection from FP59)” value is -1.05%.
As for `O=C(CSC1=NS(=O)(=O)c2ccccc2N1)Nc1nccs1`, the “activity (protection from FP59)” value is -1.26%.
As for `CC(O)[C@H]1CNC(=O)C(=O)N1CCc1cccc(F)c1` (some centres not stated), the “activity (protection from FP59)” value is -1.32%.
The same measure for `Cn1cnc([N+](=O)[O-])c1Sc1ccc(Br)cc1`: -1.41%.
`CC(=O)c1ccc(NC(=O)CN2CCN(c3ccccc3)CC2)cc1`: the “activity (protection from FP59)” value is -1.25%.
The same measure for `CN(c1ccccc1)S(=O)(=O)c1ccc(C(=O)Nc2nnc(C3CC3)o2)cc1`: -0.58%; for `Fc1ccc(N2CCN(c3nc(CN4CCOCC4)nc4scc(-c5ccccc5)c34)CC2)cc1`: 0.176%.
Next, `Cc1ccc(S(=O)(=O)Nc2nc(C)cc(N/N=C/c3ccc(O)cc3)n2)cc1`: 0.72%.
